# High-throughput results as filed in PubChem.
# Giardia FBPA inh – qHTS Assay for Inhibitors of Fructose-1,6-bisphosphate Aldolase from Giardia Lamblia. A8B2U2. purified Giardia FBPA. Potency, µM (titrated, usually from 59.6 µM), for inactives: top-dose activity, negative = inhibition, usual class: inhibitors. 290,000 tested, 0.71% active; note: potency is the fitted concentration of half-maximal effect; % is set by controls: 0 for no effect and ±100 for the full control effect; nearly all actives have a fitted effect of over 55% in size
# Target sequence (A8B2U2 whole entry, looked up): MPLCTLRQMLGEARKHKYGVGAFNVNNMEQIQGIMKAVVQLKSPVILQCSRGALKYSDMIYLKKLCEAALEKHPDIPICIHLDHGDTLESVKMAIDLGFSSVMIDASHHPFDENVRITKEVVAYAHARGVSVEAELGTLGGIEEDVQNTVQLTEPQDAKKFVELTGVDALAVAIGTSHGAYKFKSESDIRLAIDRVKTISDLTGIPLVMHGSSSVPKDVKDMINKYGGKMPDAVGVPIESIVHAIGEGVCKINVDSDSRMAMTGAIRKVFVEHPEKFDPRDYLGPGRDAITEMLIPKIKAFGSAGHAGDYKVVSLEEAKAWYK
#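 Giardia FBPA (40 nM reagent) was preincubated 10 min at RT with compound (up to 57.5 uM final), then substrate plus GAPDH/TPI/NAD/arsenate coupling system with diaphorase/resazurin was added; resorufin fluorescence (525/598 nm) was read after 20 min.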
# Shiga inhibitor – A qHTS for Small Molecule Inhibitors of Shiga Toxin; inhibition, % at 38.7 µM; 290,000 tested, 9.2% active; AID 2315, 2010; Vero cells, Shiga toxin protein synthesis inhibition reporter; in the data active = inhibition mostly above about 28%, no sharp cut-off; inactive = mostly below about 43%; note: 0% is about no effect
# NS1 function inh – qHTS Assay for Inhibitors of Influenza NS1 Protein Function; Potency, µM (doses to about 46.1 µM), inactives show at the highest dose activity, positive = more growth; 270,000 tested, 0.4% active; AID 2326, 2010; calls by dose curve; note: potency is the fitted concentration of half-maximal effect; actives are rising curves; nearly all actives have a fitted effect of over 50% in size
#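 In this qHTS, NS1 from influenza A is expressed in budding yeast, where it slows growth. Cells are switched from glucose to 2% galactose medium (pH 6.0, -URA), treated with compound, and growth recovery is read at OD600.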
# Pf growth 96h – Primary qHTS for delayed death inhibitors of the malarial parasite plastid, 96 hour incubation; P. falciparum luciferase reporter growth, 96 h; Potency, µM (top dose mostly 28.7 µM), without a hit: at the top dose activity change, negative = inhibition, actives largely listed as inhibitors; 320,000 tested, 6.9% active; note: potency is the fitted concentration of half-maximal effect; % is set by controls: 0 for no effect and ±100 for the full control effect
#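 Plates of compound plus infected erythrocytes (2% hematocrit, 0.05% parasitemia final) incubate 96 hours, 37 C, 5% CO2. Detection reagent added; reduced luminescence from the parasites' luciferase reporter flags inhibition.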
# Cycloheximide cs – Cycloheximide Counterscreen for Small Molecule Inhibitors of Shiga Toxin; max response, %; AID 2314, 2010; cell reporter, cycloheximide protein synthesis inhibition counterscreen; 300,000 tested, 12% active; in the data active = max response mostly above about 13%, no sharp cut-off; inactive = mostly below about 14%; note: read at 38.3 µM for the half of the compounds with a filed dose; 0% is about no effect
# Pf growth 48h – Primary qHTS for delayed death inhibitors of the malarial parasite plastid, 48 hour incubation; Potency, µM (series often up to 28.7 µM), without a hit: at the top dose activity change, negative = inhibition, most hits filed as inhibitors; P. falciparum luciferase growth in erythrocytes, 48 h; 310,000 tested, 5.9% active; note: potency is the fitted concentration of half-maximal effect; % is set by controls: 0 for no effect and ±100 for the full control effect
#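 In quantitative HTS format, infected erythrocytes bearing luciferase-reporter parasites were treated for a single generation at 37 C. Luminescence after adding detection reagent served as the growth measure.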
# * marks the source's active call; other numbers are inactive results; i = inactive; ? = inconclusive; · = no result shown; [ ] = another dose, or the depositor's remark. A selection: hits, their analogues and other compounds. The true share with any hit is near 21%. Unless noted, calls come from the whole dose curve; as a rule, active = well fitted curve in the direction sought with a large enough effect; inconclusive = small, poorly fitted or top-dose-only effect, or another doubt; inactive = no such curve, though single readings can be large; an effect the other way counts as inactive or inconclusive.
SMILES,Giardia FBPA inh,Shiga inhibitor,NS1 function inh,Pf growth 96h,Cycloheximide cs,Pf growth 48h
CCOC(=O)c1ccc(NC(=O)c2ccccc2)cc1,-2.8%,81.4*,-73.0%,·,48.7*,17.0%
OCC1(CCOc2ccccc2)CCN(Cc2ccc(OC(F)F)cc2)CC1,10.6%,-6.9,-2.9%,10.4µM*,1.9,8.3%
CC(CC(=O)NNC(=O)c1cccc(Cl)c1)c1ccccc1 (configuration not stated),-4.3%,29.2,2.7%,23.8%,2.0,-0.5%
COc1ccccc1CNC(=O)C(=O)NCC1OCCCN1S(=O)(=O)c1ccc(F)cc1C (configuration not stated),·,2.1,2.4%,-29.2%,1.4,-12.4%
Cc1c(C)c(C)c(CN2CCCC2)c(C)c1C,-1.8%,2.6,-0.8%,-18.2%,-2.6,-11.0%
O=C(NCc1ccccc1F)c1ccc2c(c1)OCCO2,-3.5%,·,2.1%,8.7%,22.8*,42.3%
COc1ccc(CC(=O)Nc2cc3oc4ccccc4c3cc2OC)cc1,-4.3%,111.4*,12.6%,10.4µM*,62.7*,45.7%
N/C(Cc1ccc(Cl)cc1Cl)=N\OC(=O)c1ccccc1F,1.2%,74.6*,·,0.0%,53.3*,35.3%
COc1ccccc1CNS(=O)(=O)c1ccc(-n2cnnn2)c(OC)c1,2.2%,-2.7,5.6%,9.28µM*,-5.8,6.0%
CCOC(=O)N1CCN(C(=O)c2ccc(-n3c(C)ccc3C)cc2)CC1,0.3%,-17.3,5.4%,10.4µM*,-0.8,?
CCOc1ccccc1N(CC(=O)N(C)Cc1ccccc1)S(=O)(=O)c1ccccc1,·,57.7*,0.0%,7.1%,26.1,?
CC(C)(C)OC(=O)C1=NOC2(C=CC(=O)C=C2)C1,0.0%,·,·,·,·,·
Cc1cc(C)cc(C(=O)NCC(=O)NNC(=O)CSc2ccccc2F)c1,·,·,·,6.2%,·,-31.9%
CCNC(=S)NNC(=O)c1csc(C(C)C)c1,2.4%,77.0*,-3.2%,145.6%,51.2*,198.5%
O=C(c1cccc(F)c1)N1CCC2(CC1)CCN(C(c1ccccc1)c1ccccc1)CC2,-7.5%,·,·,·,·,·
COc1ccc(CN(CCN(C)C)c2ncccn2)cc1,-1.1%,·,·,?,·,-12.2%
CCN(CC)c1ncccc1C(=O)NCc1cccs1,0.8%,-10.1,-4.0%,-8.2%,-2.8,-22.0%
CCOC(=O)[C@]1(C(NC(=O)OC)c2ccco2)CCCC1=O (some centres not stated),-0.1%[12.9 µM],·,·,·,·,·
COc1ccc(NS(=O)(=O)c2cc(OCC(N)=O)c(C)cc2Cl)cc1,4.5%,-4.1,-5.8%,2.08µM*,-0.1,10.4µM*
Cc1ccc(-c2cc(C(=O)Nc3nccs3)c3ccccc3n2)c(C)c1,1.3%,2.8,-3.9%,1.31µM*,8.9,?
COc1ccc(C)cc1NC(=O)Cn1cnc2sc(C)c(S(=O)(=O)N3CCOCC3)c2c1=O,-1.0%,-1.0,-15.3%,12.2%,-1.1,?
O=C1[C@@H]2[C@@H]3C[C@@H]([C@H]4ON=C(c5ccc(Cl)cc5Cl)[C@@H]34)[C@@H]2C(=O)N1C1CCCCC1,-2.0%,-9.0,17.5%,?,30.9*,-10.2%
O=C(OCCN1CCCCC1)c1ccccc1Cl,-8.4%,37.3,-4.7%,·,29.2*,3.3%
COc1ccc(Cc2noc(CN(C)Cc3ccc(-n4cccn4)cc3)n2)cc1OC,0.6%,-15.8,-5.6%,2.08µM*,-2.7,-14.6%
COCCCN(C(=O)c1cc2c(s1)CCCCC2)c1c(N)n(Cc2ccccc2)c(=O)[nH]c1=O,·,·,·,1.4%,·,?
SMILES,Giardia FBPA inh,Shiga inhibitor,NS1 function inh,Pf growth 96h,Cycloheximide cs,Pf growth 48h
O=C(Nc1ccc(Cl)cc1F)c1ccccc1Br,12.8%,129.9*,-6.9%,31.4%,63.2*,263.4%
CC(OC(=O)CNC(=O)c1ccc(Cl)cc1)C(=O)NC1CCCCC1C (configuration not stated),·,·,·,24.8%,·,-24.1%
Cc1cc(C)n(CC(=O)N/N=C/c2ccc([N+](=O)[O-])s2)n1,0.8%,40.6,·,13.7%,-2.3,?
Cc1ccc(C)c(NC(=O)C(OC(=O)c2ccc(NC(=O)CC#N)cc2)c2ccccc2)c1 (configuration not stated),·,·,·,?,·,10.4µM*
CC(Oc1ccc(Br)cc1)C(=O)N(C)CC(=O)Nc1ccc(N2CCOCC2)cc1 (configuration not stated),·,·,·,-4.8%,·,1.1%
O=C(Nc1cc(F)cc(F)c1)c1ccc(NCCCN2CCCCCC2)c([N+](=O)[O-])c1,2.1%,-6.1,·,?,-6.9,?
COc1ccccc1N1CCN(C(=O)NCc2ccc(Cl)cc2)CC1,0.8%,-6.9,-38.2%,24.1%,-1.7,-5.0%
c1ccc(-c2ccccc2-c2nc(-c3cccnc3)no2)cc1,-6.5%,-5.8,-102.2%,·,-1.0,?
CCOc1ccc(OCc2ccc(C(=O)OCc3ccccn3)o2)cc1,-1.4%,143.1*,-108.1%,10.4µM*,63.2*,143.2%
CCCCNC(=S)NC(=O)c1ccc(Cl)cc1Cl,2.0%,39.9,-64.6%,?,31.8*,36.9%
COc1ccc(-c2[nH]ncc2/C=N\NC(=O)c2cccs2)cc1OC,·,87.3*,-23.9%,17.0%,35.9*,2.2%
CCOc1ccc(NC(=O)c2ccccn2)cc1,0.0%,-15.2,-3.6%,-33.2%,7.5,-41.7%
CCOC(=O)N1CCN(C(=O)c2cc3c(=O)n4ccccc4nc3s2)CC1,·,6.3,-10.9%,?,-2.3,102.3%
CCOc1ccc(OCCN2CCCCC2)cc1,-16.1%,23.3,13.7%,?,7.3,21.4%
COc1ccc(S(=O)(=O)NCC(=O)N(CC(=O)NCc2ccco2)C2CCCC2)cc1,-2.0%,35.1,-6.6%,-1.6%,8.1,1.0%
Nc1nc(-c2ccc(-c3ccccc3)cc2)cs1,-2.3%,151.2*,21.8%,472.1%,62.0*,i
